Records with an inconclusive call do not appear. The source made the active and inactive calls. How the source made its calls, unless noted: active means hit-call score of the fitted dose curve at least 0.9, where 1 is the maximum; inactive means score below 0.9.
Key:
[1] = ACEA_ER_80hr: ACEA Biosciences xCELLigence Real-Time Cell Analysis on Estrogen Receptor Agonism for Proliferation (AID 2282667; active means hit-call score of the fitted dose curve at least 0.9, where 1 is the maximum); conditions: T47D proliferation, impedance (xCELLigence), 80 h
Method in brief: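 Real-time impedance growth kinetics of human T-47D breast cells read 80 h after dosing, gain-of-signal fitted relative to DMSO. Compounds: 1:4 serial series, top final concentration 100 uM, n = 2.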

[2] = APR_HepG2_NuclearSize_24hr: Apredica 24-hour HepG2 Assay for Nuclear Size (AID 2282907); conditions: high-content imaging, actives raise or lower the signal
Method in brief: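 After fixation and permeabilization, 24-hr-treated HepG2 cells were stained with Hoechst 33342 and imaged on an ArrayScan (20x). Doses spanned 0.39–200 uM in duplicate. Nuclear diameter changes in either direction were fitted relative to 0.5% DMSO controls.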

[3] = APR_HepG2_CellLoss_24hr: Apredica 24-hour HepG2 Assay for Cell Loss (AID 2282908); conditions: high-content imaging;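 on AC50: fit in both directions so a hit may be cell loss or gain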
Method in brief: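 Duplicate wells received compound at ten concentrations (0.39–200 uM; final DMSO 0.5% v/v). After fixation with formaldehyde, nuclei stained with Hoechst 33342 were imaged at 20x. Loss or gain of cell count was fitted relative to DMSO controls.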

[4] = APR_HepG2_MicrotubuleCSK_24hr: Apredica 24-hour HepG2 Assay for Microtubule CSK Stabilty (AID 2282909); conditions: HepG2 microtubule cytoskeleton imaging, actives raise or lower the signal
Method in brief: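 Microtubule stability is scored from tubulin immunofluorescence in fixed HepG2 cells imaged at 20x. Cells receive ten compound concentrations up to 200 uM for 24 h; taxol and DMSO serve as positive and negative controls.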

[5] = APR_HepG2_MitoticArrest_24hr: Apredica 24-hour HepG2 Assay for Mitotic Arrest (AID 2282910); conditions: high-content imaging, actives raise or lower the signal
Method in brief: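 Treatment lasted 24 hr in the human HepG2 line at 0.39–200 uM, solvent held at 0.5% DMSO. Fixed cells were stained with Hoechst 33342 and anti-phospho-histone H3, imaged at 20x, and analysed by gain- or loss-of-signal fitting against DMSO.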

[6] = APR_HepG2_MitoMembPot_24hr: Apredica 24-hour HepG2 Assay for Mitochondrial Membrane Potential (AID 2282911); conditions: imaging, actives raise or lower the signal
Method in brief: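 Mitochondrial membrane potential imaged via MitoTracker Red CMXRos (250 nM, 30 min pre-fixation) in fixed HepG2 cells with Hoechst nuclear identification. Ten concentrations 0.39–200 uM, 24 h treatment, 0.5% DMSO; CCCP as positive control.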

[7] = APR_HepG2_MitoMass_24hr: Apredica 24-hour HepG2 Assay for Mitochondrial Mass (AID 2282912); conditions: high-content imaging, actives raise or lower the signal
Method in brief: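 Readout: fluorescence of MitoTracker Red CMXRos (250 nM, added 30 min pre-fixation) in fixed HepG2 cells imaged by HCS. Exposure lasted 24 hr at 0.39–200 uM; increases and decreases were both fitted relative to DMSO.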

[8] = APR_HepG2_p53Act_24hr: Apredica 24-hour HepG2 Assay for p53 Activation (AID 2282913); conditions: high-content imaging, actives raise or lower the signal;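 further: p53 protein immunofluorescence averaged per cell in HepG2 with Hoechst nuclei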
Method in brief: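 Fluorescence imaging of formaldehyde-fixed HepG2 cells labelled for p53 and with Hoechst, 24 h after dosing (0.39–200 uM, duplicate wells, 0.5% v/v DMSO). Signal fitted in both directions relative to DMSO.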

[9] = APR_HepG2_CellCycleArrest_72hr: Apredica 72-hour HepG2 Assay for Cell Cycle Arrest (AID 2282914); conditions: high-content imaging, actives raise or lower the signal
Method in brief: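 Read-out: nuclear DNA content from Hoechst 33342 high-content imaging (20x, six fields/well) after 3.7% formaldehyde fixation, fitted bidirectionally against DMSO. Treatment was 72 h in HepG2, ten concentrations 0.39–200 uM, duplicate, 0.5% DMSO.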

[10] = APR_HepG2_CellLoss_72hr: Apredica 72-hour HepG2 Assay for Cell Loss (AID 2282915); conditions: high-content imaging
Method in brief: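 HepG2 cells were exposed for 72 hr to compounds at 0.39–200 uM (ten concentrations, duplicate) in 0.5% v/v final DMSO. Nuclei were stained with Hoechst 33342 after 3.7% formaldehyde fixation, imaged at 20x, and counted; fits bidirectional versus DMSO.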

[11] = APR_HepG2_P-H2AX_72hr: Apredica 72-hour HepG2 Assay for H2AX Phosphorylation (AID 2282916); conditions: imaging, actives raise or lower the signal;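 further: phospho-histone H2A.x immunostain intensity per cell marking DNA damage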
Method in brief: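 Phospho-H2A.x imaging endpoint in HepG2 after 72 hr compound exposure (0.39–200 uM, duplicate wells). Activity derived by bidirectional curve fitting with DMSO as baseline.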

[12] = APR_HepG2_MitoMembPot_72hr: Apredica 72-hour HepG2 Assay for Mitochondrial Membrane Potential (AID 2282917); conditions: imaging, actives raise or lower the signal
Method in brief: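 HepG2 cells exposed 72 h to compounds at 0.39–200 uM (0.5% v/v DMSO, duplicates); MitoTracker Red CMXRos 250 nM loaded 30 min before 3.7% formaldehyde fixation, imaged by HCS fluorescence. Bidirectional fit versus DMSO.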

[13] = APR_HepG2_MitoticArrest_72hr: Apredica 72-hour HepG2 Assay for Mitotic Arrest (AID 2282918); conditions: high-content imaging, actives raise or lower the signal
Method in brief: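 High-content imaging of fixed human HepG2 cells after 72 h compound exposure (0.39–200 uM, duplicates, 0.5% DMSO); mitotic arrest scored from phospho-histone H3 and nuclear Hoechst staining relative to DMSO.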

[14] = APR_HepG2_MicrotubuleCSK_72hr: Apredica 72-hour HepG2 Assay for Microtubule CSK Stabilty (AID 2282919); conditions: HepG2 microtubule cytoskeleton, high-content imaging, actives raise or lower the signal
Method in brief: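 Ten-point dosing (0.39–200 uM, 0.5% DMSO) of HepG2 for 72 hr, with taxol as the cytoskeletal positive control. The cells were formaldehyde-fixed and then stained with alpha-tubulin/Cy5 and Hoechst. Imaging at 20x used a −2 um Z offset for tubulin.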

[15] = APR_HepG2_P-H2AX_24hr: Apredica 24-hour HepG2 Assay for H2AX Phosphorylation (AID 2282920); conditions: high-content imaging, actives raise or lower the signal
Method in brief: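 High-content imaging of phospho-histone H2A.x immunofluorescence, nuclei counterstained with Hoechst 33342, in fixed HepG2 cells. Compounds ran 0.39–200 uM in duplicate for 24 h, final DMSO 0.5%. Signal change fitted both directions against DMSO.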

[16] = APR_HepG2_StressKinase_72hr: Apredica 72-hour HepG2 Assay for Stress Kinase (AID 2282921); conditions: HepG2 stress kinase (phospho-c-Jun) imaging, actives raise or lower the signal
Method in brief: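 Stress kinase signal reflects nuclear phospho-c-Jun staining in fixed, permeabilized cells exposed 72 h to compound at 0.39–200 uM; DMSO-normalized, fitted for increases or decreases.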

[17] = APR_HepG2_StressKinase_24hr: Apredica 24-hour HepG2 Assay for Stress Kinase (AID 2282922); conditions: HepG2 stress kinase (phospho-c-Jun) imaging, actives raise or lower the signal
Method in brief: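 After 24 hr compound treatment (up to 200 uM, final DMSO 0.5% v/v), HepG2 cells are fixed and multiplex-labeled; phospho-c-Jun intensity is captured by high-content fluorescence imaging and analyzed relative to DMSO.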

[18] = APR_HepG2_p53Act_72hr: Apredica 72-hour HepG2 Assay for p53 Activation (AID 2282923); conditions: high-content imaging, actives raise or lower the signal;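 further: average cellular p53 protein immunofluorescence intensity in HepG2 cells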
Method in brief: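 Fixed-cell p53 staining (sheep primary, Cy5 secondary) measured by fluorescence imaging following 72 hr treatment at 0.39–200 uM in 0.5% DMSO; DMSO served as negative control and baseline.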

[19] = APR_HepG2_MitoMass_72hr: Apredica 72-hour HepG2 Assay for Mitochondrial Mass (AID 2282924); conditions: high-content imaging, actives raise or lower the signal;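 further: MitoTracker Red CMXRos stain intensity per cell imaged as mitochondrial mass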
Method in brief: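 Steps: treat HepG2 72 hr (0.39–200 uM, duplicate wells); load MitoTracker Red CMXRos, 250 nM, 30 min; fix with 3.7% formaldehyde, permeabilise with 0.5% Triton X-100; capture images, nuclei via Hoechst 33342; fit bidirectionally against DMSO.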

[20] = APR_HepG2_CellCycleArrest_24hr: Apredica 24-hour HepG2 Assay for Cell Cycle Arrest (AID 2282905); conditions: imaging, actives raise or lower the signal;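 further: cell cycle arrest scored as ratio of 2N to 4N nuclear DNA content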
Method in brief: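 Step one: dose HepG2 with test compounds, 0.39–200 uM, 0.5% DMSO, 24 hr. Step two: fix, permeabilize, stain nuclei with Hoechst 33342. Step three: image six fields per well at 20x, quantify DNA content, fit bidirectionally relative to DMSO.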

Measured: AC50

C=CCc1ccc(O)c(OC)c1
inactive: [1] | [2] | [3] | [4] | [5] | [6] | [7] | [8] | [9] | [10] | [11] | [13] | [14] | [15] | [16] | [17] | [18] | [19]
active: [12] 68.6 µM

Cc1c(C(=O)O)c(O)cc2c1C(=O)c1c(O)c([C@@H]3O[C@H](CO)[C@@H](O)[C@H](O)[C@H]3O)c(O)c(O)c1C2=O
inactive: [1] | [20] | [2] | [3] | [4] | [5] | [6] | [7] | [8] | [9] | [10] | [11] | [13] | [14] | [15] | [16] | [17] | [18] | [19]

CN1CCN(Cc2cc(-c3ccc4[nH]c(=O)oc4c3)co2)[C@@H](c2ccc(F)cc2)C1
active: [3] 89.7 µM | [4] 148 µM | [5] 42.1 µM | [8] 65.2 µM | [9] 83.5 µM | [10] 51.9 µM | [11] 41.5 µM | [13] 27 µM | [14] 73.2 µM | [15] 62 µM | [16] 41.2 µM | [18] 54.8 µM | [19] 64.6 µM
inactive: [1] | [20] | [2] | [6] | [7] | [17]

CC(=O)Oc1ccccc1C(=O)O
inactive: [20] | [2] | [3] | [4] | [5] | [6] | [7] | [8] | [9] | [10] | [11] | [12] | [13] | [14] | [15] | [16] | [17] | [18] | [19]

CCCCCCCC=O
inactive: [1] | [2] | [3] | [4] | [5] | [6] | [7] | [8] | [9] | [10] | [11] | [12] | [13] | [14] | [15] | [16] | [17] | [18] | [19]

Cc1cccc(Nc2cc(Cl)nc(SCC(=O)O)n2)c1C
inactive: [20] | [2] | [3] | [4] | [5] | [6] | [7] | [8] | [9] | [10] | [11] | [12] | [13] | [14] | [15] | [16] | [17] | [18] | [19]

Cc1ccc(C(C)C)c(O)c1
inactive: [20] | [2] | [3] | [4] | [5] | [6] | [7] | [8] | [9] | [10] | [11] | [12] | [13] | [14] | [15] | [16] | [17] | [18] | [19]

NS(=O)(=O)c1cc2c(cc1Cl)NCNS2(=O)=O
inactive: [1] | [2] | [3] | [4] | [5] | [6] | [7] | [8] | [9] | [10] | [11] | [13] | [14] | [15] | [16] | [17] | [18] | [19]

Nc1ccccc1N
active: [20] 15.8 µM | [3] 12.9 µM | [8] 32.3 µM | [9] 5.63 µM | [10] 9.57 µM | [11] 38.8 µM | [13] 14.2 µM | [15] 45.8 µM | [16] 59.9 µM | [18] 18.9 µM | [19] 16.2 µM
inactive: [2] | [4] | [5] | [6] | [7] | [12] | [14] | [17]

NCCO
inactive: [1] | [2] | [3] | [4] | [5] | [6] | [7] | [8] | [9] | [10] | [11] | [12] | [13] | [14] | [15] | [16] | [17] | [18] | [19]

C[C@]12C=CC(=O)C=C1CC[C@@H]1[C@@H]2C(=O)C[C@@]2(C)[C@H]1CC[C@]2(O)C(=O)CO
inactive: [20] | [2] | [3] | [4] | [5] | [6] | [7] | [8] | [9] | [10] | [11] | [12] | [13] | [14] | [15] | [16] | [17] | [18] | [19]

COc1ccc(S(=O)(=O)N2C(=O)[C@@](c3ccccc3OC)(N3C[C@H](O)C[C@H]3C(=O)N(C)C)c3cc(Cl)ccc32)c(OC)c1
active: [20] 86.2 µM | [2] 93.2 µM | [3] 92.4 µM | [5] 63 µM | [7] 78.1 µM | [8] 68.6 µM | [10] 61 µM | [11] 106 µM | [13] 40.7 µM | [15] 68.2 µM | [16] 100 µM | [18] 100 µM | [19] 65.7 µM
inactive: [4] | [6] | [9] | [12] | [14] | [17]

CC(=O)C(C)=CC1C(C)=CCCC1(C)C (stereo unspecified)
inactive: [1] | [2] | [3] | [4] | [5] | [6] | [7] | [8] | [9] | [10] | [11] | [12] | [13] | [14] | [15] | [16] | [17] | [18] | [19]

From PubChem BioAssay (EPA / NIEHS)
